Measured values published in the supplement of paper PMC6555819.

Assays:
Experiment in all cases: PBM binding z-score (relative to random genomic background probes); higher = stronger binding; sequences stand for … in GC…GCGATTGACAGCGTAGAATGAAGG
[1] = test system: PPARg:RXRa DBDmut IVT, anti-RXR (DBD mutation: RXRa K156A/R161A, NR concentration 270 nM, RXRa partner concentration 90 nM)
Procedure, shortened: (§1)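 The probes on custom Agilent 4×180K protein-binding microarrays were double-stranded, with 34-nt variable regions bearing direct-repeat seeds, single-nucleotide variants, half-site ablations and random human genomic background sequences. Incubation lasted 1 h with ligand-free nuclear receptor dimers in PBS pH 7.4, 2% milk, 0.02% Triton X-100, 1 mM DTT, 0.2 mg/mL BSA and 0.4 mg/ml salmon testes DNA. Antibodies against each partner (one per run) detected bound dimers, and fluorescence scans were regression-normalized. Binding z-scores take the random background probes as reference.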

[2] = test system: PPARg:RXRa IVT, anti-PPARg (NR concentration 270 nM, RXRa partner concentration 90 nM)
Procedure, shortened: as §1

[3] = test system: PPARg DBDmut:RXRa IVT, anti-PPARg (DBD mutation: PPARg1 K132A/R137A, NR concentration 270 nM, RXRa partner concentration 90 nM)
Procedure, shortened: as §1

[4] = test system: PPARg DBDmut IVT, anti-PPARg (DBD mutation: PPARg1 K132A/R137A, NR concentration 270 nM)
Procedure, shortened: as §1

[5] = test system: PPARg homodimer (NR concentration 180 nM)
Procedure, shortened: as §1

[6] = test system: PXR:RXRa (NR concentration 270 nM, RXRa partner concentration 90 nM)
Procedure, shortened: as §1

[7] = test system: PXR homodimer (NR concentration 270 nM)
Procedure, shortened: as §1

[8] = test system: RARa:RXR (NR concentration 270 nM, RXRa partner concentration 90 nM)
Procedure, shortened: as §1

[9] = test system: RARa homodimer (NR concentration 270 nM)
Procedure, shortened: as §1

[10] = test system: RARb:RXRa (NR concentration 270 nM, RXRa partner concentration 90 nM)
Procedure, shortened: as §1

Sequence | PBM binding z-score [1] | PBM binding z-score [2] | PBM binding z-score [3] | PBM binding z-score [4] | PBM binding z-score [5] | PBM binding z-score [6] | PBM binding z-score [7] | PBM binding z-score [8] | PBM binding z-score [9] | PBM binding z-score [10]
TAGCCTAGGTCATGCGGGTCAGTATAGTGTCGGC | 2.38 | 3.65 | 0.284 | -0.506 | 1.03 | 3.67 | 1.56 | 3.45 | -0.237 | 4.05
ATCGAACGGTCGACGAGGTGAGTATACACCGTTT | -0.724 | 0.667 | 0.31 | 0.651 | -0.218 | -0.192 | -0.411 | -0.0707 | -0.605 | 0.92
CCTTACGGTTCACTGACAGGTTATAGCATTTGGA | 0.62 | 0.00685 | 0.829 | 0.643 | 1.64 | 2.14 | 0.911 | 2.41 | 1.71 | 1.16
CCTTACGGGTCAGGAGGTTATAGCACGACGAGCG | 1.26 | 2.77 | 0.0175 | -0.373 | 1.97 | 2.86 | 0.19 | 4.14 | 0.79 | 3.63
GATACAGGGTCAATGCCAGAGTACGCGTATTGAT | 2.46 | 3.45 | 0.722 | 0.999 | 1.86 | 2.96 | 0.00137 | 3.59 | 0.532 | 4.19
CCTTACGGGTAACTCCAGGTTATAGCATCGGAGT | 0.404 | 0.565 | 0.241 | -0.665 | 0.705 | 0.705 | 0.14 | 0.64 | 0.018 | 0.315
ACTCGGAGGACAAAGGTCACAGCTACGCCAGTGA | 1.61 | 4.71 | 0.569 | -0.0483 | 5.62 | 5.5 | 0.867 | 6.75 | 3.36 | 5.12
TTTAGTTGGTCAAAGGTCACACACTCGAAATGCG | 4.19 | 7 | 2.09 | 2.08 | 5.45 | 6.21 | 1.61 | 7.55 | 3.28 | 5.17
CGAACTAGGTCCTTGACAGGACAGTGAATAGTAA | 3.56 | 2.67 | -0.17 | 0.14 | -0.238 | -0.527 | -0.0323 | -0.228 | -0.233 | -0.0437
CAACCTAGGTCACCGGAAGGTCAAAGTCCGCATG | 4.96 | 5.75 | 0.0174 | 0.904 | 8.27 | 6.29 | 2.96 | 7.58 | 5.02 | 5.39
TAGCCTAGGTTATGCGGGCCAGTATAGTGTCGGC | 0.00744 | 0.945 | -0.658 | -0.513 | -0.501 | -0.511 | -0.854 | -0.208 | -1.25 | 0.558
CCTACTGGGCCAAAAAGGTAATTGATGCCGATAA | 3.15 | 2.69 | 0.336 | -0.668 | -0.39 | -0.331 | -0.647 | 0.114 | 0.142 | 0.108
CAAACTAGGTCAAGGTCAAAGTAGGTTTGTGCCA | 8.75 | 8.96 | 4.01 | 3.69 | 5.67 | 5.46 | 2.97 | 5.43 | 2.61 | 5.31
CAAACTAGGTCACCGTAAGGTCAAAGTCCGCATG | 8.08 | 9.03 | 2.73 | 1.86 | 6.09 | 6.21 | 2.62 | 7.31 | 1.95 | 5.57
CCTAGTTGGTCAGGAGGCCACACACCGGATATGA | 0.654 | 1.37 | 0.117 | -0.424 | 0.805 | -0.041 | 0.627 | -0.174 | 0.55 | 1.23
CGTCCAAGGTCACCAGGTCAGTGAAAGCGACGTG | 4.53 | 5.56 | 0.432 | -0.2 | 5.06 | 5.13 | 1.21 | 6.39 | 2.58 | 5.42
GATTACGGGTCAAAGGTTATAGCATGAATAGAAT | 5.21 | 6.61 | 1.49 | 3.11 | 2.97 | 6.03 | 0.645 | 8.43 | 1.34 | 4.69
CCTAGATGGTCAGGAGGTCACACACCGGATATGA | 1.16 | 2.88 | 0.417 | 0.0962 | 3.94 | 4.14 | 1.76 | 4.94 | 2.24 | 3.54
TGAATGAGGTGAAAGATCAGGGAACGTGGCGTCG | 3.85 | 5 | 2.22 | 0.574 | 0.746 | 0.587 | -0.0848 | 1.8 | -0.562 | 1.48
TTACCGAGGTGAAAGGTCGTTGATGCACGCCTTG | 3.24 | 5.19 | 0.609 | 0.681 | 2.03 | 4.58 | 0.0493 | 6.71 | -0.0852 | 3.11
CCTACTGTGCCATTCAGAGGTCATTGATCATATG | 3.76 | 3.54 | 0.945 | 0.536 | 2.73 | 4.89 | 2.63 | 4.4 | 1.62 | 3.08
AGAATGAGGTTACCAGAGATCAGGGAAACGCTTG | 3.82 | 3.51 | 1.02 | -0.0941 | 0.651 | 1.95 | -0.0597 | 2.47 | 0.341 | 2.15
ATATGTGGGTTATCGGGTCATTCAGTTTGCGCAT | 7.02 | 7.14 | 3.15 | 3.66 | 3.07 | 3.93 | 7.1 | 3.81 | 2.31 | 2.42
CAAACTAGGTCACAGAGGTTAAAGTCCGTGCGTA | 8.23 | 9.05 | 7.06 | 4.73 | 2.92 | 4.74 | 3.84 | 4.65 | 1.69 | 4.62
